# Rab9 promoter act: activators of Rab9 promoter. Huh7 Rab9 promoter-luciferase reporter, luminescence, 24 h. Potency, µM (highest dose often 9.22 µM), for inactives: at the top dose activation, negative = inhibition, actives largely listed as activators. hit rate 2.8% among 320,000. AID 485297; further: % of control where 0% means no effect; nearly all actives have a fitted effect of over 60% in size
#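 Luminescence read-out: Huh7 cells stably expressing Rab9-luciferase, treated 24 h with compound at 37 °C, then lysed with luciferase reagent for 10 min at ambient before reading.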
# SMN2 splice up: enhancers of SMN2 splice variant expression; AID 1458; Potency, µM (doses to about 46.1 µM), for the others: at the top dose activity change, positive = activation, hits mostly activators; hit rate 2.8% among 210,000; HEK293 SMN2-luciferase splicing reporter, luminescence, 30-36 h; further: % of control where 0% means no effect; nearly all actives have a fitted effect of over 55% in size
#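 HEK293 cells carry an SMN2 minigene-luciferase reporter in which exon 7 inclusion puts luciferase in frame. Cells were seeded at 2000 cells/well, attached for 10-12 hours, then exposed to compounds for 30-36 hours at 37C before ONE-Glo luminescence.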
# KinaseGlo FLuc: Kinase-Glo luciferase inhibition (counter-screen) | Q27757 | Kinase-Glo luciferase, ATP luminescence, 8 min | Potency, µM (doses to about 38.3 µM), without a hit: at the highest dose activity change, negative = inhibition, hits mostly inhibitors | hit rate 0.28% among 200,000 | AID 1379; further: on the % scale 0 is the no-effect control and ±100 the full control effect; nearly all actives have a fitted effect of over 60% in size
#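 Compound is pinned into ATP-containing buffer (10 uM ATP, imidazole pH 7.2, 7 mM MgCl2). Kinase-Glo luciferase reagent is then added. Light output is recorded following an 8-min room-temperature incubation.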
# ELG1 genotoxic: inducers of genotoxicity in HEK293T ELG1-luciferase cells | HEK293T ELG1-luciferase reporter, luminescence, 16 h | Potency, µM (top dose mostly 46 µM), inactives show at the highest dose activity change, positive = activation, hits mostly activators | hit rate 1.3% among 330,000 | AID 504466; further: % of control where 0% means no effect; nearly all actives have a fitted effect of over 60% in size
#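 Cells (2,000/well) expressing the ELG1-luciferase fusion are dosed by pin tool and kept 16 hr at 37 °C, 5% CO2. Signal comes from ONE-Glo luciferase reagent after 30 min at room temperature.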
# FLuc counter: inhibits or activates purified firefly luciferase, miR-21 counter-screen; P08659; purified FLuc, Km substrates, luminescence inhibition; Potency, µM (titrated, usually from 57.5 µM), for inactives: top-dose activity change, negative = inhibition, most hits filed as inhibitors; hit rate 6.9% among 360,000; AID 588342;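 further: plate controls were vehicle for no effect and reference inhibitor for full effect; nearly all actives have a fitted effect of over 55% in size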
# Target sequence (P08659 whole entry, looked up): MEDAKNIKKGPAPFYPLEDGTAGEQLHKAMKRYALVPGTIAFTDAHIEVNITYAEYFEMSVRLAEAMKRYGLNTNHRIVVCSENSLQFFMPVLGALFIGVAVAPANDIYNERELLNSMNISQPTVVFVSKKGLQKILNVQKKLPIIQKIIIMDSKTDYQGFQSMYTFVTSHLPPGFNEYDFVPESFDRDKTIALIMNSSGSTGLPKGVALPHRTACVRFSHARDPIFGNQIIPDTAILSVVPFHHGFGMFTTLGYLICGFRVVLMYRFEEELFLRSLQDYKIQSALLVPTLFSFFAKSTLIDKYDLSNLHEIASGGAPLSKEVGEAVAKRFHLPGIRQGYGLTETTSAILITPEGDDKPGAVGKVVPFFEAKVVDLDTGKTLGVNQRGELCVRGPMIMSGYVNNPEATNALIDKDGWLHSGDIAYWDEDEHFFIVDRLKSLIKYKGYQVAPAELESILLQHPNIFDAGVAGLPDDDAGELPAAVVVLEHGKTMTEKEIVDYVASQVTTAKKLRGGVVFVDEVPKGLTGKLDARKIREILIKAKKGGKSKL
#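 Purified P. pyralis luciferase (10nM final) with 10uM D-luciferin and 10uM ATP (Km levels) in 50mM Tris acetate pH 7.5, 10mM Mg acetate, 0.01% Tween-20, 0.05% BSA; qHTS 6-point titration, ~60 µM downward; luminescence read.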
# NPC1 promoter act: NPC1 promoter activation; Huh7 NPC1 promoter luciferase reporter, 24 h; Potency, µM (doses to about 9.22 µM), for the others: top-dose activation, hits mostly activators; hit rate 2.4% among 320,000; AID 485313; further: % of control where 0% means no effect; nearly all actives have a fitted effect of over 60% in size
#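 Quantitative HTS used a cell-based reporter: Huh7 cells stably bearing the NPC1 promoter upstream of luciferase were treated with compounds for 24 h, and promoter activation was read as luminescence.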
# * hit, by the source's call; u = inconclusive; x = no result given; [ ] = dose if it differs, or a comment. Only some compounds are listed: those with a hit (about 7.4% of all), similar ones and a draw of the others. The call rests on the fitted dose curve; in most records, active means well fitted curve in the direction sought with a large enough effect; inconclusive means small, poorly fitted or top-dose-only effect, or another doubt; inactive means no such curve, though single readings can be large; an effect the other way counts as inactive or inconclusive. Potency means the concentration at half of the fitted maximal effect.
SMILES,Rab9 promoter act,SMN2 splice up,KinaseGlo FLuc,ELG1 genotoxic,FLuc counter,NPC1 promoter act
Cc1ccc(N2C(=O)C3C(C2=O)N2CCCN2C3c2ccccc2)cc1C (configuration not stated),-1.0%,-8.3%,0.7%,1.2%,-3.3%,-1.9%
CCc1ccc(C(=O)NNC(=O)CN2C(=O)NC3(CCCC3)C2=O)cc1,-0.5%,x,x,5.0%,15.1µM*,-4.3%
CCOC(=O)c1cccc(NC(=O)c2ccc3c(c2)OCO3)c1,0.224µM*,x,x,u,8.49µM*,0.398µM*
O=[N+]([O-])c1cccc(-c2cn3ccccc3n2)c1,-2.8%,x,-5.1%,1.4%,-0.9%,-3.7%
CC(=O)Nc1cccc(-c2cn3ccccc3n2)c1,27.1%,u,-7.8%,12.7%,19µM*,15.9%
O=C1CN(c2nc(-c3cccs3)nc3sc4c(c23)CCCC4)CCN1,-44.5%,u,-2.1%,u,6.01µM*,-37.2%
Cc1[nH]n(-c2ccccc2)c(=O)c1/C=N/NC(=O)COc1ccccc1[N+](=O)[O-],-8.3%,-99.3%,-1.6%,9.9%,21.3µM*,0.8%
CCOc1ccc(-c2ccc(SCC)nn2)cc1,0.631µM*,4.47µM*,u,1.16µM*,1.2µM*,0.708µM*
Cc1ccc(NC(=O)c2cn(-c3cccc(C)n3)cn2)cc1,3.55µM*,u,-2.6%,u,u,2.82µM*
O=C(NNC(=O)c1ccccc1-c1ccccc1C(=O)O)c1cccc([N+](=O)[O-])c1,-6.1%,10.1%,-1.8%,3.5%,-0.4%,-1.3%
Cc1ccc(Nc2ncc3c(n2)CC(C)CC3=O)c(C)c1 (configuration not stated),u,x,x,7.3µM*,7.57µM*,27.1%
CCOc1ccc(CNC(=O)CCCn2c(=O)c3cccn3c3ccc(F)cc32)cc1,x,x,x,x,1.5%,x
Cc1ccc(OCC(=O)NCc2ccccn2)c(Br)c1,u,26.2%,0.7%,u,16.9µM*,u
Cc1ccc(C)c(N2CCN(C(=O)C3CCN(c4nc(-c5ccc(C(C)C)cc5)no4)CC3)CC2)c1,x,x,x,x,12µM*,x
c1ccc(OCCCn2nnc(-c3cccnc3)n2)cc1,0.5%,-10.8%,4.0%,6.4%,-3.0%,-5.7%
O=C(CS(=O)(=O)c1ccc(Cl)cc1)Nc1nc2ccc(Br)cc2s1,x,x,x,x,-5.0%,x
COc1ccc(NC(=O)N2CCc3ccccc3C2)cc1OC,16.6%,x,x,u,u,3.7%
CCN(CC)c1ccc(/C=N/N(c2ccccc2)c2ccccc2)c(O)c1,2.0%,-10.2%,-0.4%,0.2%,-11.2%,-1.5%
CCN(CC)c1ccc(CNc2ccc3c(c2)ncn3C(C)(C)C)cc1,11.8%,x,x,0.1%,u,3.1%
Cc1ccc(NC(=O)Cn2cc(S(=O)(=O)N3CCN(c4ccccc4F)CC3)c3ccccc3c2=O)cc1F,x,1.4%,x,x,4.1%,x
CCOc1ccc(Nc2nn(-c3ccc(OC(F)(F)F)cc3)nc2C(C)=O)cc1,x,9.9%,x,x,-0.8%,x
CC(C)CC(=O)Nc1ccc(-c2cn3ccsc3n2)cc1,0.562µM*,10µM*,-28.8%,1.16µM*,1.2µM*,1.41µM*
NS(=O)(=O)c1ccc(NC(=O)CSc2nnc(NC3CC3)s2)cc1,1.3%,x,x,-0.8%,-1.4%,-3.2%
N/C(=N\OC(=O)c1ccc(F)cc1)c1cccc([N+](=O)[O-])c1,u,x,x,u,0.239µM*,u
COc1ccc2c(c1)OC/C(=C/c1ccc(O)c(O)c1)C2=O,x,2.7%,-2.0%,x,x,x
SMILES,Rab9 promoter act,SMN2 splice up,KinaseGlo FLuc,ELG1 genotoxic,FLuc counter,NPC1 promoter act
CCN(c1ncnc2c1cnn2-c1cc(Cl)ccc1C)C1CCCCC1,x,x,x,x,-1.6%,x
CCCc1ccc(OCc2nc(-c3ccc(NC(=O)c4ccco4)cc3)no2)cc1,u,21.0%,-0.4%,16.4µM*,13.5µM*,2.51µM*
Cc1cccc(NC(=O)Nc2ccc([N+](=O)[O-])cc2)n1,2.24µM*,23.1%,-0.9%,9.1%,1.9%,u
CCOc1ccccc1CN1CCc2nc(N3CCN(c4ccccc4F)CC3)ncc2C1,x,x,x,x,0.4%,x
O=C(c1ccccc1)N1CCc2ccccc21,12.3%,-9.1%,-5.9%,-0.2%,1.5%,-1.6%
O=C(NCCOc1ccccc1)O[C@@H]1C(=O)c2cc(Br)ccc2O[C@H]1c1ccc2c(c1)OCO2,x,7.0%,0.7%,x,x,x
Cn1ncc2c(N3CCN(c4cccc(Cl)c4)CC3)ncnc21,x,x,x,x,-8.0%,x
Cc1nnc(NC(=O)c2ccc(N3CCCC3=O)cc2)s1,2.24µM*,x,x,u,23.9µM*,u
O=C(O)CN(CCN(CC(=O)O)CC(=O)O)CC(=O)O.[Cu],x,-5.0%[9.22 µM],-3.9%[7.66 µM],x,x,x
CCN1CCCC1Cn1c(-c2ccccc2)nc2c(N(CCOC)CCOC)nc(C)nc21 (configuration not stated),x,-7.6%,-3.6%,x,x,x
O=C(/C=C/c1ccc(OC(F)F)cc1)Nc1cccc(S(=O)(=O)NC2=NCCCCC2)c1,9.9%,x,x,-13.8%,1.35µM*,1.8%
CCc1ccc(/C=C(/C#N)c2nc(-c3ccc(C)cc3)cs2)cc1,x,6.8%,x,x,0.5%,x
O=C(Nc1nnc(-c2cccs2)s1)C1CC1,5.01µM*,u,-1.2%,u,-4.2%,29.6%
O=C(NCc1ccco1)c1ccc2c(c1)N(Cc1ccc(F)cc1)C(=O)c1ccccc1S2=O (configuration not stated),x,-7.3%,x,x,-5.8%,x
COc1ccc(C2(C)NC(=O)N(CC(=O)Nc3ccc(-c4nc5ccc(C)cc5s4)cc3)C2=O)cc1 (configuration not stated),2.24µM*,7.08µM*,-3.4%,u,3.38µM*,3.98µM*
Cc1ccc(NC(=O)Nc2cccs2)nc1,2.24µM*,u,-5.2%,u,21.3µM*,3.98µM*
Cc1cccc(NC(=O)Nc2ccc(C)c(C)c2)n1,u,u,-4.2%,u,2.13µM*,u
COc1cccc(-c2cc(C(=O)Nc3cc(OC)c(OC)c(OC)c3)no2)c1,-7.0%,8.8%,1.1%,-22.9%,u,-17.1%
Cc1cc(OCC(=O)N2CCOCC2)ccc1NC(=O)c1ccccc1C,x,x,x,u,7.57µM*,20.1%
Cc1cccn2cc(-c3cccc(NS(=O)(=O)c4ccc(Cl)c(Cl)c4)c3)nc12,x,9.3%,x,x,9.53µM*,x
COC(=O)C(Cc1c[nH]c2ccccc12)NC(=O)COc1ccc(Cl)cc1Cl (configuration not stated),x,-70.9%,x,x,u,x
COc1ccc(NC(=O)N2CCCc3ccccc32)cc1,5.5%,-5.6%,10.5%,21.0%,u,12.7%
Cc1ccc(-c2onc3ccc(C4OCCO4)cc23)cc1,u,-1.2%,-1.5%,9.9%,7.57µM*,26.6%
O[C@@H](c1cc(C(F)(F)F)nc2c(Cl)cc(Cl)cc12)C1CCCCN1 (some centres not stated),x,-0.8%[9.22 µM],-3.2%[7.66 µM],x,x,x

# Bioassay records from PubChem.
